Calls of active or inactive are those of the source. Rule for the calls: active = hit-call score of the fitted dose curve at least 0.9, where 1 is the maximum; inactive = score below 0.9.

A short description of the test: CCTE_Shafer_MEA_acute_per_network_burst_spike_number_std: CCTE's Neural Acute Assay for Standard Deviation of Number of Spikes in a Network Burst, Shafer Lab (AID 2284020).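 Note: fitted for decrease in spike-number SD versus DMSO so actives lower it.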 The procedure:
CCTE_Shafer_MEA_acute assay is conducted using Axion Biosystems 48 well microelectrode array (MEA) plates and Maestro recording system. Each well of the MEA plate contains a grid of 16 microelectrodes embedded in the culture surface. Electrically active cells, such as neurons, can be cultured over the electrodes, and electrical activity in these cells can be recorded extracellularly. The spontaneous firing of neurons is captured from each electrode on a microsecond timescale providing both temporally and spatially precise data. […] The CCTE_Shafer_MEA_acute assay uses primary cultures of rat cortical neurons. As these cultures mature over time, neural networks develop functional activity and form cohesive networks in which electrical activity can be highly coordinated. Baseline 40-minute recordings are made on days post-plating 13 or 15, followed by a secondary 40-minute recording after chemical exposure.CCTE_Shafer_MEA_acute_per_network_burst_spike_number_std is a component of the CCTE_Shafer_MEA_acute assay. It measures the standard deviation of the number of spikes (action potential firings) in a network burst (temporally-clustered group of spikes across multiple electrodes) during a recording in a microelectrode array (MEA) using Axion Biosystems Maestro 768 channel amplifier with the AxIS adaptive spike detector. The recordings before and after chemical treatment are used to calculate a percent change in the standard deviation of the number of spikes in network bursts in each well.Data from the assay component CCTE_Shafer_MEA_acute_burst_spike_number_std was analyzed into 1 assay endpoint. This assay endpoint, CCTE_Shafer_MEA_acute_burst_spike_number_std, was analyzed in the negative analysis fitting direction relative to DMSO as the negative control and baseline of activity. Using a type of functional reporter, gain or loss-of-signal activity can be used to understand electrical activity.
Spontaneous activity in the cortical cultures was recorded using an Axion Biosystems Maestro 768 channel amplifier and Axion Integrated Studios (AxIS) v1.8 (or later) software. The amplifier recorded from all channels simultaneously (gain = 1200 x; sampling rate = 12.5 kHz/channel): raw signals were filtered with a Butterworth band-pass filter (300-5000 Hz), which filters out slower local field potentials leaving only fast potentials, i.e., "spikes", arising from extracellular currents associated with action potentials (Pine 2006; Wheeler and Nam 2011). On-line spike detection of filtered signals was conducted with the AxIS adaptive spike detector, using a threshold of 8x the root mean squared (rms) noise on each channel. Any electrodes with rms noise levels greater than 5 uV were grounded (e.g., no data were recorded). Once grounded, an electrode was grounded for the duration of the experiment. All recordings were conducted at 37 C. Wells were deemed usable if on the day of the exposure >/= 10 electrodes were active (defined as >/= 5 spikes/min). On DIV 13 or 15, a minimum of three wells from one cortical culture preparation were treated with each compound (0.03-40 uM). Prior to recording baseline activity, each mwMEA plate was placed in the Maestro at 37 C and allowed to sit for 20 min while firing rates stabilized. Baseline activity (40 min) was recorded before the addition of each compound. An additional 40 min of spontaneous activity was recorded in the presence of each compound. Changes in network parameters relative to baseline were assessed following compound treatment.
In the case of `CC(C)(C)c1ccccc1O`, the outcome was inactive. On the same count and under the same terms, the value for `O=C(Cc1ccccc1)OCCc1ccccc1` was “inactive”. On the same count and under the same terms, with `Cc1ccccc1OP(=O)(Oc1ccccc1C)Oc1ccccc1C` the entry was “inactive”; with `Clc1cccc(Cl)c1Cl`, “inactive”; with `CCCCCCCCCCCCc1cccc(S(=O)(=O)O)c1`, “inactive”. Turning to `CC1(C)[C@H](C(=O)O[C@H](C#N)c2cccc(Oc3ccccc3)c2)[C@@H]1/C=C(\Cl)C(F)(F)F`, the AC50 was 0.427 µM (active).

Turning to `Oc1ccc(Cc2ccc(O)cc2)cc1`, the call was inactive.

Turning to `CC(C)[C@@H](Nc1ccc(C(F)(F)F)cc1Cl)C(=O)OC(C#N)c1cccc(Oc2ccccc2)c1` (stereo not given in full), the AC50 is 0.289 µM (active). Take `N#Cc1cccnc1`: the result was inactive. Consider `CCCCOC(=O)COC(=O)c1ccccc1C(=O)OCCCC`, for which the outcome was inactive. On the same count and under the same terms, with `OCCCCO` the entry was “inactive”; with `Oc1cc(Cl)c(Cl)cc1Cl`, “inactive”. The same measure, in the same setting: with `Cc1cc(C(F)(C(F)(F)F)C(F)(F)F)ccc1NC(=O)c1cccc(I)c1C(=O)NC(C)(C)CS(C)(=O)=O` the entry was “inactive”.

For `CN(C)C(=S)S`, the call was inactive. On the same count and under the same terms, with `CS(=O)(=O)c1ccc(C(=O)C2C(=O)CCCC2=O)c(Cl)c1COCC(F)(F)F` the entry was “inactive”.
